Consider 16 compounds from PubChem BioAssay (EPA / NIEHS).

The source made the active and inactive calls. Rule for the calls: active = hit-call score of the fitted dose curve at least 0.9, where 1 is the maximum; inactive = score below 0.9.

The test can be described thus: CCTE_Shafer_MEA_acute_firing_rate_mean: CCTE's Neural Acute Assay for Mean Firing Rate, Shafer Lab (AID 2284009). As for the experimental part: CCTE_Shafer_MEA_acute assay is conducted using Axion Biosystems 48 well microelectrode array (MEA) plates and Maestro recording system. Each well of the MEA plate contains a grid of 16 microelectrodes embedded in the culture surface. Electrically active cells, such as neurons, can be cultured over the electrodes, and electrical activity in these cells can be recorded extracellularly. The spontaneous firing of neurons is captured from each electrode on a microsecond timescale providing both temporally and spatially precise data. […] The CCTE_Shafer_MEA_acute assay uses primary cultures of rat cortical neurons. As these cultures mature over time, neural networks develop functional activity and form cohesive networks in which electrical activity can be highly coordinated. Baseline 40-minute recordings are made on days post-plating 13 or 15, followed by a secondary 40-minute recording after chemical exposure.CCTE_Shafer_MEA_acute_firing_rate_mean is a component of the CCTE_Shafer_MEA_acute assay. It measures the frequency number of spikes (action potential firings) as the total number of spikes divided by the length of the recording in a microelectrode array (MEA) using Axion Biosystems Maestro 768 channel amplifier with the AxIS adaptive spike detector. The firing rate is divided by the number of electrodes to report a well-mean value. The recordings before and after chemical treatment are used to calculate a percent change in the mean firing rate in each well.Data from the assay component CCTE_Shafer_MEA_acute_firing_rate_mean was analyzed into 1 assay endpoint. This assay endpoint, CCTE_Shafer_MEA_acute_firing_rate_mean, was analyzed in the negative analysis fitting direction relative to DMSO as the negative control and baseline of activity. Using a type of functional reporter, gain or loss-of-signal activity can be used to understand electrical activity.
Spontaneous activity in the cortical cultures was recorded using an Axion Biosystems Maestro 768 channel amplifier and Axion Integrated Studios (AxIS) v1.8 (or later) software. The amplifier recorded from all channels simultaneously (gain = 1200 x; sampling rate = 12.5 kHz/channel): raw signals were filtered with a Butterworth band-pass filter (300-5000 Hz), which filters out slower local field potentials leaving only fast potentials, i.e., "spikes", arising from extracellular currents associated with action potentials (Pine 2006; Wheeler and Nam 2011). On-line spike detection of filtered signals was conducted with the AxIS adaptive spike detector, using a threshold of 8x the root mean squared (rms) noise on each channel. Any electrodes with rms noise levels greater than 5 uV were grounded (e.g., no data were recorded). Once grounded, an electrode was grounded for the duration of the experiment. All recordings were conducted at 37 C. Wells were deemed usable if on the day of the exposure >/= 10 electrodes were active (defined as >/= 5 spikes/min). On DIV 13 or 15, a minimum of three wells from one cortical culture preparation were treated with each compound (0.03-40 uM). Prior to recording baseline activity, each mwMEA plate was placed in the Maestro at 37 C and allowed to sit for 20 min while firing rates stabilized. Baseline activity (40 min) was recorded before the addition of each compound. An additional 40 min of spontaneous activity was recorded in the presence of each compound. Changes in network parameters relative to baseline were assessed following compound treatment.
Take `CC1(C)S[C@@H]2[C@H](NC(=O)[C@H](N)c3ccc(O)cc3)C(=O)N2[C@H]1C(=O)O`: the call was inactive. Usually AC50 stands for the midpoint of the concentration-response curve, whichever way the signal moves. As for `CC[N+](CC)(CC(=O)Nc1c(C)cccc1C)Cc1ccccc1` (tested in a mixture with another compound), the AC50 was 694 nM (active). `Cc1c(C(N)=O)cc([N+](=O)[O-])cc1[N+](=O)[O-]`: the AC50 is 3.2 nM (active).

For the compound `NC(N)=Nc1nc(CSCCC(N)=NS(N)(=O)=O)cs1`, the outcome was inactive.

With `COc1ccccc1Oc1c(NS(=O)(=O)c2ccc(C(C)(C)C)cc2)nc(-c2ncccn2)nc1OCCO`, the compound was called inactive.

For `CNCCC(Oc1ccc(C(F)(F)F)cc1)c1ccccc1` (stereo unspecified), the AC50 was 877 nM (active). On the same count and under the same terms, in the case of `O=[N+]([O-])c1cc(S(=O)(=O)Nc2ccccc2)ccc1Nc1ccccc1` it was 2980 nM (active).

Consider `CN(C)C(=O)C(CCN1CCC(O)(c2ccc(Cl)cc2)CC1)(c1ccccc1)c1ccccc1`, for which the AC50 is 291 nM (active).

Regarding `CC1(C)S[C@@H]2[C@H](NC(=O)[C@H](N)c3ccccc3)C(=O)N2[C@H]1C(=O)O`, the compound was classed as inactive. Same read-out and setting: in the case of `C1CN(CCOCCN2CCOCC2)CCO1` it was “inactive”. For the compound `CC(C)C1OCCN1CCOC(=O)NCCCCCCNC(=O)OCCN1CCOC1C(C)C` (stereo unspecified), the AC50 was 16.3 nM (active). Regarding `COc1cc(CNC(=O)CCCC/C=C/C(C)C)ccc1O`, the outcome was inactive.

Take `CCC[Si](OC(C)=O)(OC(C)=O)OC(C)=O`: the AC50 was 72.1 nM (active). As for `CN(C)Cc1cc(C(C)(C)C)c(O)c(C(C)(C)C)c1`, the AC50 was 2980 nM (active). As for `CN(C)CCC(c1ccc(Cl)cc1)c1ccccn1` (stereo unspecified), the compound was called inactive.

Regarding `COc1ccc(C(=O)c2ccccc2O)c(O)c1`, the AC50 was 5.33 nM (active).
